Screens deposited in PubChem by Buhrlage Lab, Dana-Farber Cancer Institute and Novartis Institutes for BioMedical Research (Cambridge, Mass).
This is a sample that favours compounds with a hit; in the whole collection about 14% have one here.
USP17 inh = inhibitors of human USP17 deubiquitinase. purified USP17, Ub-rhodamine cleavage fluorescence, 3 h. inhibition, % at 50 µM. actives 6.5% (n = 47,000). AID 1645855
USP10 inh = human USP10 deubiquitinase inhibition; Q14694; purified USP10, Ub-rhodamine fluorescence, 60 min; inhibition, % at 20 µM; actives 1.1% (n = 47,000); AID 1645856
USP30 inh = human USP30 deubiquitinase inhibition. Q70CQ3. inhibition, % at 25 µM. purified USP30, Ub-rhodamine cleavage fluorescence. AID 1645860. actives 5.3% (n = 47,000)
Target sequence (Q70CQ3 whole entry, looked up): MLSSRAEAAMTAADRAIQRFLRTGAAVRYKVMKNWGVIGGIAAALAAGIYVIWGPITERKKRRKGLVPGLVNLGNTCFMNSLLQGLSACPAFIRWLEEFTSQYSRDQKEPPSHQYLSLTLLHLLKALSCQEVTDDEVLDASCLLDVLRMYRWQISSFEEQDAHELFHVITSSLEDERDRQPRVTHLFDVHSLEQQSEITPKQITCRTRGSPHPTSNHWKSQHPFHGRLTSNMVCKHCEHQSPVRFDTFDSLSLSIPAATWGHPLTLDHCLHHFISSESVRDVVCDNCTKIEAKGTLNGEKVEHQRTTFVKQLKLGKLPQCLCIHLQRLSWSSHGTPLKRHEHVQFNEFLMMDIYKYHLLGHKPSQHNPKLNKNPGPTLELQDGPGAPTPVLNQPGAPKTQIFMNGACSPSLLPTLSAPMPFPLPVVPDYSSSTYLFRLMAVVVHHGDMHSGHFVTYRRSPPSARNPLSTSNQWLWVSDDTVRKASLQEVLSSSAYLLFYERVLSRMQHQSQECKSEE
USP28 block = blocks human USP28 ubiquitin-rhodamine cleavage; purified USP28, Ub-rhodamine cleavage fluorescence, 30 min; inhibition, % at 25 µM; actives 3% (n = 47,000); Q96RU2
USP8 block = inhibitors of human USP8 deubiquitinase; P40818; purified USP8, Ub-rhodamine cleavage fluorescence, 30 min; inhibition, % at 20 µM; actives 4.2% (n = 47,000); AID 1645853
The depositor's hits bear a star; i = inactive; . = no result given. Rule as the data show it: active = inhibition above about 30%; inactive = the rest.

SMILES | USP17 inh | USP10 inh | USP30 inh | USP28 block | USP8 block
O=C(CCCc1ccccc1)Nc1nnc(C2CC(=O)N(c3ccc(Cl)cc3)C2)s1 (centres undefined) | 1.0 | 4.1 | 7.8 | 3.0 | 0.1
O=c1ccc(-c2noc(CCc3c[nH]c4ccccc34)n2)c[nH]1 | -28.0 | -5.9 | -93.1 | 42.4* | -7.0
CCCOc1ccc(CNC(=O)C2CCN(c3ccncc3)CC2)cc1 | -5.6 | 2.2 | -6.0 | 34.7* | -13.5
O=C(Cn1cnc2cc(Cl)ccc2c1=O)N1CCOCC1 | 9.4 | 0.5 | 18.0 | 5.5 | 20.3
O=C1CCC[C@]2(CN(Cc3ccc(N4CCCC4=O)cc3)C[C@H]2c2ccccc2)N1 | -3.4 | 1.0 | -0.8 | -15.0 | 0.1
Cc1cccc(NC(=O)c2ccc3noc(-c4ccc(F)cc4)c3c2)c1 | -16.9 | 2.7 | -41.5 | -21.2 | -7.9
Cc1nn(CC(=O)c2ccc3c(c2)NC(=O)CO3)c(C)c1[N+](=O)[O-] | 14.7 | 1.5 | -6.7 | 31.6* | -45.3
COCCn1c(C(=O)Nc2cccc(C(C)=O)c2)cc2c(=O)n(C)c(=O)n(C)c21 | -25.4 | -4.2 | -22.4 | -16.4 | -23.6
Cc1ccc(N2CC(c3nc4ccccc4n3CCCCOc3ccccc3)CC2=O)cc1 (centres undefined) | 16.9 | 11.5 | 52.3* | 22.3 | 5.3
COCCNC(=O)CN1CCC2(CCC1=O)CC(=O)c1ccccc1O2 (centres undefined) | 3.0 | 0.0 | 0.0 | 0.7 | 10.1
CCC(=O)Nc1nc2cc(NC(=O)Nc3cccc(C)c3)ccc2s1 | 12.9 | 23.2 | 38.1* | 15.6 | 29.1
N#Cc1ccccc1NC(=O)CNC1CCCc2ccccc21 (centres undefined) | -9.8 | 2.1 | -3.2 | -6.2 | 0.5
COc1ccc(S(=O)(=O)N2CCc3ccccc32)cc1C(=O)Nc1ccc2[nH]c(=O)[nH]c2c1 | 27.3 | 31.4* | 87.4* | 37.4* | 73.3*
O=C(NCc1ccc(F)cc1)c1nnc(Cc2ccc(Cl)cc2)o1 | 4.5 | 4.4 | 2.7 | 0.8 | 8.9
CS(=O)(=O)N1CCN(c2ccc(NC(=O)COc3ccccc3)cc2)CC1 | -8.4 | 5.9 | 0.1 | -8.8 | -14.2
COCc1nn(CC2CC2)c2c1CN(C(=O)c1ccc[nH]1)CC2 | -56.3 | -9.0 | -109.1 | -38.5 | -53.1
Cc1nc(N2CCN(C)CC2)ncc1-c1cc(=O)[nH]c(N2CCc3ccccc32)n1 | 4.7 | 1.5 | 9.9 | 3.7 | 10.5
Cc1ccc(CSC2=NS(=O)(=O)c3ccccc3N2)cc1 | 17.1 | 6.2 | 19.8 | 56.9* | 15.3
CCc1ccc(OCCn2c(CCNC(=O)C3CCCCC3)nc3ccccc32)cc1 | 5.8 | 28.0 | 27.5 | 16.8 | 69.4*
COc1cccc(-c2ccc3nc(C4CCN(C(=O)N(C)C)CC4)nn3c2)c1 | 5.5 | -1.4 | 15.5 | 30.4* | -0.5
Cc1ccc(-c2ncc(NC(=O)COc3cccc(C)c3)cn2)cc1 | -12.2 | -4.8 | -69.5 | -29.5 | 30.3*
Cc1ccc(NC(=O)c2cc(-c3ccncc3)n[nH]2)c(C)c1 | 1.5 | 0.1 | 16.1 | 6.1 | 3.5
Cc1nc(CCNC(=O)COc2ccc(Cl)cc2)cs1 | -5.3 | -1.8 | -8.3 | -1.7 | -1.0
O=c1c2cnc(N3CCCCC3)nc2ccn1CCc1ccccc1 | 85.1* | 6.6 | 28.0 | 18.4 | 17.3
CC(=O)N1CCC(c2ccnc(Nc3ccc(C)cn3)n2)C1 (centres undefined) | 0.1 | -0.5 | -10.0 | -6.5 | -25.4
SMILES | USP17 inh | USP10 inh | USP30 inh | USP28 block | USP8 block
Cc1nc(-c2noc3ccc(C(=O)NCCc4cccnc4)cc23)co1 | -3.1 | 0.0 | 2.7 | -6.3 | 0.1
N#Cc1cccc(C(=O)Nc2ccc([C@H]3OCC(=O)N[C@@H]3CO)cc2)c1 | 38.6* | 4.3 | 37.4* | 5.0 | 15.7
COc1cccc2cc(C(=O)N3CCc4nc(NC(=O)C5CCCO5)sc4C3)oc12 (centres undefined) | 34.2* | -5.5 | -7.8 | 13.6 | -21.6
CN(C)C(=O)[C@@H]1C[C@@H]2CN(C(=O)CN3CCOCC3)CCN2[C@@]12C(=O)Nc1ccccc12 | 15.3 | 1.0 | 23.2 | 5.9 | 24.9
COc1ccccc1-c1nc2ccccc2n1C1CCN(CC(N)=O)CC1 | 4.0 | -1.1 | 20.7 | 6.2 | -3.6
CS(=O)(=O)c1ccc(-c2nnc(NC(=O)c3ccco3)o2)cc1 | 6.1 | 1.9 | 10.4 | 8.6 | -1.6
CCCCCn1c(=O)c2sccc2n2c(CCC(=O)NC3CCCCCC3)nnc12 | 35.5* | 0.4 | 27.4 | 12.8 | 19.5
CCOc1ccccc1NC(=O)CSc1nnc2c3ccccc3nc(-c3ccco3)n12 | -14.3 | -1.7 | -61.5 | -14.6 | -9.5
O=C(Cn1cc(S(=O)(=O)Cc2ccc(Cl)cc2)c2ccccc21)N1CCCCC1 | 3.3 | 3.2 | 75.0* | 1.1 | 2.7
CC1CCN(S(=O)(=O)c2cn(CC(=O)Nc3cccc(-c4ccno4)c3)cn2)CC1 | 49.7* | 16.5 | -24.6 | -11.4 | -5.1
CCC1=C(c2ccc(C)cc2)S(=O)(=O)NC1=NCC(=O)NCCC1=CCCCC1 | -4.8 | 7.8 | 0.2 | 1.3 | 17.6
COc1cc(C(=O)Oc2ccc3ccc(=O)oc3c2)cc(OC)c1OC | 20.9 | 0.5 | 45.0* | 18.2 | -31.5
COc1cc(-c2c(NC(=O)c3ccc([N+](=O)[O-])cc3)n(C)c3ccccc3c2=O)cc(OC)c1OC | 21.8 | 0.6 | 30.8* | 11.6 | -36.8
O=C(Nc1cc(-c2ccccn2)no1)c1cccc(F)c1 | 4.5 | 0.6 | 4.1 | 7.2 | 0.2
Cc1cc(C(=O)COC(=O)c2ccc[nH]c2=O)c(C)n1-c1ccc2c(c1)OCO2 | 66.5* | 2.6 | -30.1 | 0.1 | 30.4*
COc1cc(C(=O)Nc2ccc(-c3csc(C)n3)cc2)cc(OC)c1OC | -9.1 | -1.3 | -32.5 | 78.0* | 8.7
Cc1cc(C)c2cc(C(=O)NC3CCN(Cc4ccccc4)CC3)[nH]c2c1 | 23.3 | 2.0 | 67.4* | 14.2 | 23.6
Cc1nn(C)c(C)c1CCNC(=O)Nc1cccc(Cl)c1 | -9.7 | -0.8 | -13.6 | 10.0 | -3.5
COc1ccc(S(=O)(=O)N(Cc2ccc3c(c2)CCO3)C2CC2)cc1 | 18.5 | 9.1 | 12.8 | 0.0 | 8.1
CCc1ccccc1NC(=O)COc1ccc(Nc2ccccc2)cc1 | 46.0* | 13.0 | 38.5* | 22.4 | 35.4*
COc1ccccc1-c1noc(Cn2cnc3c(nnn3Cc3ccc(F)cc3)c2=O)n1 | -4.0 | 7.9 | 15.4 | 3.5 | -8.3
Cc1nc2cc(-c3noc(-c4nn(C)c5ccccc45)n3)ccc2o1 | 19.2 | -6.7 | 41.5* | 1.3 | -2.1
Cc1nc2c(-c3ccccc3)noc2c(=O)n1CC(=O)O | 7.9 | 3.5 | 31.2* | 7.7 | 5.2
Cc1cc(C)c2c(CC(=O)Nc3nnc(C)s3)coc2c1 | -19.9 | 0.1 | -35.3 | -13.9 | -87.1
